Measurements from PubChem BioAssay AID1159580 (chemical genetic matrix, 2015).
Out of some 5,500 compounds screened, about 2,000 (36%) were called active. Not shown: some 18% with an inconclusive outcome. Cut-off read from the data, not from the text of the source: active = normalized growth mostly below about 0.91 (no sharp cut-off); inconclusive = no clear call, values can overlap the other calls; inactive = mostly above about 0.92. This is one part of the list.

Assay: chemical genetic growth profiling, strain panel (AID 1159580);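 note: tested at 20 µM; growth read once vehicle control cultures reached saturation at 30 °C; 1 = growth at the plate median or of vehicle wells; lower values mean less growth of the strain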
Details: S. cerevisiae deletion strains, growth OD

Measured: normalized growth

CC1(C)CCCC2(C)C3C1[C@@H](O)C2(C)C[C@H]3O (stereo not given in full)
inactive: locus YAL021C, strain ccr4, hits give low values 1.01 | locus YAL026C, strain drs2, hits give low values 1.04 | locus YAL030W, strain snc1, hits give low values 0.993 | locus YBL061C, strain skt5, hits give low values 1.01 | locus YBR009C, strain hhf1, hits give low values 1.03 | locus YBR023C, strain chs3, hits give low values 1.01 | locus YBR171W, strain sec66, hits give low values 1.04 | locus YBR231C, strain swc5, hits give low values 1.03 | locus YBR279W, strain paf1, hits give low values 1.03 | locus YCL011C, strain gbp2, hits give low values 1.03 | locus YCL016C, strain dcc1, hits give low values 1 | locus YCL061C, strain MRC1, hits give low values 1.02 | locus YCL069W, strain vba3, hits give low values 1.02 | locus YCR088W, strain abp1, hits give low values 1.03 | locus YDL005C, strain med2, hits give low values 1.03 | locus YDL040C, strain nat1, hits give low values 1.01 | locus YDR001C, strain nth1, hits give low values 1.03 | locus YDR069C, strain doa4, hits give low values 0.992 | locus YDR137W, strain rgp1, hits give low values 0.973 | locus YDR159W, strain sac3, hits give low values 0.991 | locus YDR195W, strain ref2 1.02 | locus YDR297W, strain sur2, hits give low values 0.985 | locus YDR334W, strain swr1, hits give low values 1.03 | locus YDR335W, strain msn5, hits give low values 0.995 | locus YDR392W, strain spt3, hits give low values 0.941 | locus YEL003W, strain gim4, hits give low values 1.03 | locus YEL037C, strain rad23, hits give low values 1.03 | locus YEL061C, strain CIN8 (second series), hits give low values 1.03 | locus YER015W, strain faa2, hits give low values 1.03 | locus YER016W, strain bim1, hits give low values 1.01 | locus YER111C, strain swi4, hits give low values 1.03 | locus YER155C, strain BEM2 (second series), hits give low values 1.02 | locus YFR010W, strain ubp6, hits give low values 1.04 | locus YGL167C, strain pmr1, hits give low values 1.01 | locus YGL173C, strain kem1, hits give low values 1.03 | locus YGL227W, strain vid30, hits give low values 1.03 | locus YGL240W, strain doc1, hits give low values 1 | locus YGL253W, strain hxk2, hits give low values 1.03 | locus YHR013C, strain ard1, hits give low values 1.04 | locus YHR027C, strain rpn1, hits give low values 0.998 | locus YHR030C, strain SLT2, hits give low values 0.976 | locus YHR079C, strain IRE1, hits give low values 0.983 | locus YHR142W, strain chs7, hits give low values 1.01 | locus YJL092W, strain hpr5, hits give low values 1.03 | locus YJL095W, strain BCK1 (second series), hits give low values 0.988 | locus YJL095W, strain BCK1, hits give low values 1 | locus YJL115W, strain asf1, hits give low values 1.03 | locus YJL129C, strain trk1, hits give low values 1.05 | locus YJL154C, strain vps35, hits give low values 1.02 | locus YJL164C, strain tpk1, hits give low values 1.01 | locus YJL166W, strain qcr8, hits give low values 1.04 | locus YJL187C, strain SWE1, hits give low values 0.985 | locus YJR066W, strain TOR1, hits give low values 0.923 | locus YKL160W, strain elf1, hits give low values 0.986 | locus YKR026C, strain gcn3, hits give low values 1.02 | locus YKR091W, strain srl3, hits give low values 1.02 | locus YLL001W, strain dnm1, hits give low values 0.994 | locus YLL026W, hits give low values 1.01 | locus YLL041C, strain sdh2, hits give low values 0.995 | locus YLR027C, strain aat2, hits give low values 1 | locus YLR113W, strain HOG1, hits give low values 1.05 | locus YLR221C, strain rsa3, hits give low values 1.02 | locus YLR258W, strain gsy2, hits give low values 1.01 | locus YLR262C, strain YPT6 (second series), hits give low values 1.04 | locus YLR320W, strain mms22, hits give low values 1.07 | locus YLR342W, strain FKS1, hits give low values 1.02 | locus YLR357W, strain rsc2, hits give low values 1.04 | locus YLR370C, strain arc18, hits give low values 1.01 | locus YLR384C, strain iki3, hits give low values 1.02 | locus YML120C, strain ndi1, hits give low values 1.01 | locus YMR058W, strain fet3, hits give low values 1.03 | locus YMR125W, strain sto1, hits give low values 1.04 | locus YMR129W, hits give low values 1.03 | locus YMR205C, strain PFK2, hits give low values 1.01 | locus YMR231W, strain pep5, hits give low values 1.03 | locus YNL071W, strain lat1, hits give low values 1.02 | locus YNL183C, strain NPR1, hits give low values 0.963 | locus YNL209W, strain ssb2, hits give low values 0.997 | locus YNL248C, strain rpa49, hits give low values 0.996 | locus YNL322C, strain KRE1 (second series), hits give low values 1.01 | locus YNR049C, strain mso1, hits give low values 0.993 | locus YOR001W, strain rrp6, hits give low values 1 | locus YOR070C, strain gyp1, hits give low values 1 | locus YOR080W, strain dia2, hits give low values 1.01 | locus YOR083W, strain WHI5, hits give low values 0.999 | locus YOR106W, strain vam3, hits give low values 0.985 | locus YOR231W, strain MKK1, hits give low values 0.977 | locus YOR265W, strain rbl2, hits give low values 1 | locus YOR270C, strain vph1, hits give low values 1.08 | locus YOR290C, strain snf2, hits give low values 0.985 | locus YPL051W, strain arl3, hits give low values 1 | locus YPL078C, strain atp4, hits give low values 1.01 | locus YPL106C, strain sse1, hits give low values 1.06 | locus YPL240C, strain hsp82, hits give low values 0.987 | locus YPL256C, strain CLN2, hits give low values 1
